Measurements as given in PubChem BioAssay (NCATS).
Results filed as inconclusive are left out. Activity calls are given as the source filed them. Unless noted, calls follow the shape of the full dose curve.

Columns and labels:
[1] = Primary qHTS for inhibitors of SARS-S pseudo-typed particle cell entry (AID 1479145); conditions: outcome: dose series up to 57.1 µM unless noted; also: nearly all actives have a fitted effect of over 45% in size; as to activity change, negative = inhibition: % is scaled to controls: 0 for no effect and ±100 for the full control effect
[2] = Primary qHTS for Huh7 cytotoxicity: counterscreen for inhibitors of MERS-S pseudotyped particle cell entry (AID 1479147); conditions: outcome: dose series up to 57.1 µM unless noted; as to activity change, negative = cytotoxicity: % is scaled to controls: 0 for no effect and ±100 for the full control effect
[3] = Primary qHTS for inhibitors of MERS-S pseudo-typed particle cell entry (AID 1479149); conditions: outcome: dose series up to 57.1 µM unless noted; also: nearly all actives have a fitted effect of over 60% in size
[4] = Primary qHTS for Vero E6 cytotoxicity: counterscreen for inhibitors of SARS-S pseudo-typed particle cell entry (AID 1479150); conditions: outcome: dose series up to 57.1 µM unless noted; as to activity change, negative = cytotoxicity: % is scaled to controls: 0 for no effect and ±100 for the full control effect
[5] = Cytotoxicity counterscreen for inhibitors of SARS-CoV-2 cell entry (AID 1645845); conditions: outcome: dose series up to 57.1 µM unless noted; also: nearly all actives have a fitted effect of over 50% in size; as to activity change, negative = cytotoxicity: % is scaled to controls: 0 for no effect and ±100 for the full control effect
How it was run: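 Counterscreen run in the same HEK293-ACE2 line as the pseudotyped-particle entry assay, without particles. Viability after 48 h at 37 C was read as ATP luminescence, scaled between cell-containing and cell-free wells.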

[6] = Primary qHTS to identify inhibitors of SARS-CoV-2 cell entry (AID 1645846); conditions: SARS-CoV-2 pseudovirus cell entry assay, luminescence; activity change, negative = inhibition: at 57.1 µM (top of the series) unless noted; also: nearly all actives have a fitted effect of over 45% in size
How it was run: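 Entry measured by luciferase signal 48 h after adding SARS-CoV-2-S pseudotyped MLV particles to HEK293-ACE2 cells preincubated 1 h with compounds. Normalisation: bald particles and spike particles.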

[7] = biological target: Nuclear receptor subfamily 1 group I member 3 (Homo sapiens) (UniProt Q14994); experiment: Primary qHTS for antagonist of constitutive androstane receptor (CAR) against the NCATS DSHEA and TCM libraries (AID 1794836; active = well fitted curve in the direction sought with a large enough effect;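 also: HepG2 cells stably expressing hCAR with CYP2B6 luciferase reporter stimulated by CITCO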)
How it was run: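 HepG2-CYP2B6-hCAR cells, attached 5 h, given compounds plus CITCO agonist […], incubated 24 h at 37 C. Luciferase luminescence read, multiplexed with CellTiter-Fluor viability (Ex/Em 405/540 nm).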

[8] = KB-8-5-11 P-gp reporter qHTS against the NCATS DSHEA and TCM libraries (AID 1919977; active = well fitted curve in the direction sought with a large enough effect; also: 0% is about no effect)
How it was run: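 CellTiter-Glo luminescence measured viability after ~72 h exposure (37C, 5% CO2) of KB-8-5-11 cervical adenocarcinoma cells overexpressing P-gp. Colchicine was omitted during assay. Substances were tested as titrations.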

[9] = biological target: Bile acid receptor (Homo sapiens) (UniProt Q96RI1); experiment: qHTS assay for small molecule agonists of farnesoid X receptor signaling (AID 588527); conditions: HEK293T FXR-UAS-bla, beta-lactamase ratio, 16 h; stronger effect = higher value;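 also: 0% = vehicle basal and 100% = reference agonist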
How it was run: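 Agonist-mode beta-lactamase reporter in GeneBLAzer FXR-UAS-bla HEK293T cells, titration up to 92 uM, 16 h exposure at 37 C, CCF4 fluorescence. Response scaled to DMSO (0%) and 100 uM chenodeoxycholic acid (100%), then Hill-fitted for EC50 and efficacy.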

Bile acid receptor (Homo sapiens), sequence (Q96RI1 whole entry, looked up): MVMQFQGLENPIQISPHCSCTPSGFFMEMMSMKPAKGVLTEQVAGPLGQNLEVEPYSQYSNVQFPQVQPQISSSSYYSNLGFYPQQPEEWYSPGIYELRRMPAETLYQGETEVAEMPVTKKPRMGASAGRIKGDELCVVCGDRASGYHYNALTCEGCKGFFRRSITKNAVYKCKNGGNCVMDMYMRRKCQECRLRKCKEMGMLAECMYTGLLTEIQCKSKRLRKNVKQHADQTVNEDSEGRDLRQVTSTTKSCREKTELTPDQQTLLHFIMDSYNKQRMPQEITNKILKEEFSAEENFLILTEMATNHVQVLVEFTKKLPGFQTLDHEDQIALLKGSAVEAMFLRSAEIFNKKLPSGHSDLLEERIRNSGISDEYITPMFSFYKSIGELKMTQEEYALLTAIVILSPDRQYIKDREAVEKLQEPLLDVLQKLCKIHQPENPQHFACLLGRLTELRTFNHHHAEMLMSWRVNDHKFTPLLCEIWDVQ
Nuclear receptor subfamily 1 group I member 3 (Homo sapiens), sequence (Q14994 whole entry, looked up): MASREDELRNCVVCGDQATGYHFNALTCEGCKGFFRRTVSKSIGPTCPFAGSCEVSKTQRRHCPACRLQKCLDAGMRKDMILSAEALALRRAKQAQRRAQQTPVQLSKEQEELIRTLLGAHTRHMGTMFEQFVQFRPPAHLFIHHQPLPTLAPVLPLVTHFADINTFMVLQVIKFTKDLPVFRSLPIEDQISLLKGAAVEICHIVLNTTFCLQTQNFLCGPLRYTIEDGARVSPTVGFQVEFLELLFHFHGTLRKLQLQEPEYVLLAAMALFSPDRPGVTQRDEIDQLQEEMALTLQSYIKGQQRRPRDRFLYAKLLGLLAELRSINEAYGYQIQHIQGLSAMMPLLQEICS

CC(CCc1ccc(O)cc1)NCC(O)c1ccc(O)cc1 (stereo not drawn)
inactive: Potency [1] | Potency [2] | Potency [3] | Potency [4] | Potency [5] | Potency [6]

CC/C=C\C/C=C\C/C=C\C/C=C\C/C=C\C/C=C\CCC(=O)O
inactive: Potency [1] | Potency [2] | Potency [3] | Potency [4] | Potency [5] | Potency [7] | Potency [8]
3.74%: activity change, negative = inhibition [6]

CC(=O)OCC(=O)[C@@]12OC3(CCCC3)O[C@@H]1C[C@H]1[C@@H]3CCC4=CC(=O)C=C[C@]4(C)[C@@]3(F)[C@@H](O)C[C@@]12C
inactive: Potency [1] | Potency [2] | Potency [3] | Potency [4] | Potency [5] | Potency [6]

C[C@@H]1O[C@@H](O[C@@H]2/C=C/C=C/C=C\C=C\C[C@H](C)OC(=O)/C=C/[C@H]3O[C@@H]3C[C@H](O)C[C@]3(O)C[C@@H](O)[C@@H](C(=O)O)[C@H](C2)O3)[C@H](O)[C@H](N)[C@@H]1O
inactive: activity change, negative = inhibition [1] -7.42% [at 11.4 µM] | activity change, negative = cytotoxicity [2] 0.894% [at 11.4 µM] | outcome [3] inactive [at 11.4 µM] | activity change, negative = cytotoxicity [4] -4.87% [at 11.4 µM] | activity change, negative = cytotoxicity [5] 1.93% [at 11.3 µM]
-12.9% [at 11.3 µM]: activity change, negative = inhibition [6]

O=C(OCCO)c1ccccc1O
-11%: activity change, negative = inhibition [6]
inactive: Potency [1] | Potency [2] | Potency [3] | Potency [4] | Potency [5]

CO[C@H]1/C=C\O[C@@]2(C)Oc3c(C)c(O)c4c(O)c(c(/C=N/N5CCN(C6CCCC6)CC5)c(O)c4c3C2=O)NC(=O)/C(C)=C\C=C/[C@H](C)[C@H](O)[C@@H](C)[C@@H](O)[C@@H](C)[C@H](OC(C)=O)[C@@H]1C
inactive: Potency [1] | Potency [2] | Potency [3] | Potency [4] | Potency [5] | Potency [6]

ClCC1CO1 (stereo not drawn) (tested in a mixture with another compound)
-15.1%: activity change, negative = inhibition [6]
inactive: Potency [1] | Potency [2] | Potency [3] | Potency [4] | Potency [5]

CCC(=O)O[C@]1(C(=O)COC(C)=O)CC[C@H]2[C@@H]3CCC4=CC(=O)CC[C@]4(C)[C@H]3[C@@H](O)C[C@@]21C
-0.634%: activity change, negative = inhibition [6]
inactive: Potency [1] | Potency [2] | Potency [3] | Potency [4] | Potency [5]

C/C(=C\C(=O)OCCCCCCCCC(=O)O)C[C@@H]1OC[C@H](C[C@@H]2O[C@H]2[C@@H](C)[C@H](C)O)[C@@H](O)[C@H]1O
inactive: Potency [1] | Potency [2] | Potency [3] | Potency [4] | Potency [5]
-28.4%: activity change, negative = inhibition [6]

Oc1c(Br)cc(Br)cc1CNC1CCC(O)CC1 (stereo not drawn)
inactive: Potency [1] | Potency [2] | Potency [3] | Potency [4] | Potency [5]
-15.3%: activity change, negative = inhibition [6]

CC(C)(C)NCC(O)COc1ccccc1C#N (stereo not drawn)
-9.12%: activity change, negative = inhibition [6]
inactive: Potency [1] | Potency [2] | Potency [3] | Potency [4] | Potency [5]

NC[C@@H]1CC[C@@H](N)[C@@H](O[C@H]2[C@H](O)[C@@H](O[C@H]3O[C@H](CO)[C@@H](O)[C@H](N)[C@H]3O)[C@H](N)C[C@@H]2N)O1
inactive: Potency [1] | Potency [2] | Potency [3] | Potency [4] | Potency [5]
-17.7% [at 27.1 µM]: activity change, negative = inhibition [6]

CCCCCCCCCCCCCCCCCC(=O)OCC(C)O (stereo not drawn)
inactive: Potency [1] | Potency [2] | Potency [3] | Potency [4] | Potency [5]
-21% [at 114 µM]: activity change, negative = inhibition [6]

CC(C)(S)C(=O)N[C@@H](CS)C(=O)O
-16.1%: activity change, negative = inhibition [6]
inactive: Potency [1] | Potency [2] | Potency [3] | Potency [4] | Potency [5]

CNC[C@@H]1CC[C@@H](N)[C@@H](O[C@H]2[C@H](O)[C@@H](O[C@H]3OC[C@](C)(O)[C@H](NC)[C@H]3O)[C@H](N)C[C@@H]2N)O1
inactive: Potency [1] | Potency [2] | Potency [3] | Potency [4] | Potency [5]
-15.6%: activity change, negative = inhibition [6]

c1ccc2scnc2c1
inactive: Potency [1] | Potency [2] | Potency [3] | Potency [4] | Potency [5]
-27.1%: activity change, negative = inhibition [6]

CC(Oc1ccccc1)C(=O)N[C@@H]1C(=O)N2[C@@H]1SC(C)(C)[C@@H]2C(=O)O (stereo partly drawn)
inactive: Potency [1] | Potency [2] | Potency [3] | Potency [4] | Potency [5]
-18.1%: activity change, negative = inhibition [6]

N#C[C@@H]1CCCN1C(=O)CNC12CC3CC(CC(O)(C3)C1)C2
inactive: Potency [1] | Potency [2] | Potency [3] | Potency [4] | Potency [5] | Potency [6]

CCC(=O)O[C@]1(C(=O)COC(C)=O)CC[C@H]2[C@@H]3C[C@H](C)C4=CC(=O)C=C[C@]4(C)[C@H]3[C@@H](O)C[C@@]21C
-17.7%: activity change, negative = inhibition [6]
inactive: Potency [1] | Potency [2] | Potency [3] | Potency [4]

O=CCCCC=O
inactive: activation [9] -2.56% | Potency [1] | Potency [2] | Potency [3] | Potency [4] | Potency [5]

CC(C)=CCCC(C)=CCCC(C)=CCCC=C(C)CCC=C(C)CCC=C(C)C
inactive: Potency [1] | Potency [2] | Potency [3] | Potency [4] | Potency [5] | Potency [8]
-5.81%: activity change, negative = inhibition [6]

O=C(O)c1cc(O)c2c(c1)[O][Bi][O]2
inactive: activity change, negative = inhibition [1] -20% [at 0.573 µM] | activity change, negative = cytotoxicity [2] -1.24% [at 0.573 µM] | outcome [3] inactive [at 0.573 µM] | outcome [4] inactive [at 0.573 µM]
-27.2% [at 0.702 µM]: activity change, negative = inhibition [6]

CN(C)c1ccc(C(=C2C=CC(=[N+](C)C)C=C2)c2c(O)c(S(=O)(=O)[O-])cc3cc(S(=O)(=O)O)ccc23)cc1
-12.7%: activity change, negative = inhibition [6]
inactive: Potency [1] | Potency [2] | Potency [3] | Potency [4]
